53 compounds from PubChem BioAssay AID743258 (The Scripps Research Institute Molecular Screening Center, 2014) can be followed below.

About 100 (3%) of roughly 3,300 compounds were called active. A selection follows. Values without a mark were called inactive. Rule as the data show it: active = inhibition above about 9.5%; inactive = the rest.

The inhibition is the relative decrease from the control value, in per cent.

This test deals with 1-phosphatidylinositol 4,5-bisphosphate phosphodiesterase gamma-1 (Homo sapiens) (UniProt P19174). Briefly: human PLCG1 activity blockade – biochemical, fluorescence, counter-screen for PLC-beta3 inhibitor project (AID 743258). Conditions: purified PLC-gamma1, fluorogenic substrate, at 12.3 µM, hits give high values.
1-phosphatidylinositol 4,5-bisphosphate phosphodiesterase gamma-1 (Homo sapiens), sequence (P19174 whole entry, looked up): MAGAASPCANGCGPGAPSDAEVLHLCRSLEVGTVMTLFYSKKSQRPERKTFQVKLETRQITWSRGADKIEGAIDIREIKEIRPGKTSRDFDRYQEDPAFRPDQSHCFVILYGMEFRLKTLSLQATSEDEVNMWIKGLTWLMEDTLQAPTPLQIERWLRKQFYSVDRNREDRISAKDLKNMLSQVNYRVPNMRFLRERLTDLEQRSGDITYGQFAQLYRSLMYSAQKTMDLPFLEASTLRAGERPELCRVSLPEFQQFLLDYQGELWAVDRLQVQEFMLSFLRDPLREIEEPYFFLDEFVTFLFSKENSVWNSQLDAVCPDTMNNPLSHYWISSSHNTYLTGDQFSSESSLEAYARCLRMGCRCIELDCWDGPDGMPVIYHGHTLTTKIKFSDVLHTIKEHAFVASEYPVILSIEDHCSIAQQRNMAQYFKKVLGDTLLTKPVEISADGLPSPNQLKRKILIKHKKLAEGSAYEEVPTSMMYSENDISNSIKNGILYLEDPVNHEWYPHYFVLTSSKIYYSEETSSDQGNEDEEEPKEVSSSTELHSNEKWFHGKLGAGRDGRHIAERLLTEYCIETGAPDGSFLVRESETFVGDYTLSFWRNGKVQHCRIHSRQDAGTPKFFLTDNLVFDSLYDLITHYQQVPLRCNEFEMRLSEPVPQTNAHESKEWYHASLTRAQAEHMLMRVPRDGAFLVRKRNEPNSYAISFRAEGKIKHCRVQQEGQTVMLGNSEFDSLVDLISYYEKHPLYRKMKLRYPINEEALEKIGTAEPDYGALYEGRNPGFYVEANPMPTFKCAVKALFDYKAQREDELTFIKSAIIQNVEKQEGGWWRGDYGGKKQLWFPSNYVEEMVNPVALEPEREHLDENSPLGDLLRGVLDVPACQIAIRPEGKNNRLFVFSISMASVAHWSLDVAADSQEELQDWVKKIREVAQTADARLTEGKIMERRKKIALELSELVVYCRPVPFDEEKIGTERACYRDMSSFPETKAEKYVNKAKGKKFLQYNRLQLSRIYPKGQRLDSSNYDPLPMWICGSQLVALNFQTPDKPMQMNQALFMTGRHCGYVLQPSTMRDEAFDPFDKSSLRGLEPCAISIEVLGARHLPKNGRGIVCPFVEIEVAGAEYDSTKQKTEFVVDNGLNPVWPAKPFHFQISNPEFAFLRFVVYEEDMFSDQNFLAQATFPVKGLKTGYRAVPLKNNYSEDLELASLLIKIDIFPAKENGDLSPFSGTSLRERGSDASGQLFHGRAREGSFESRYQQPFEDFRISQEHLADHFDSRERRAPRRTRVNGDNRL
Turning to `O=C(NCCCN1CCCCC1)C1CC(=O)N(CCc2ccccc2)C1` (stereo not drawn), the inhibition is 0.03%. As to `O=C(CSc1ncn[nH]1)N/N=C/c1ccc(F)cc1`, the inhibition was 0.56%. `CNC(=O)c1ccc(NC(=O)c2cccc(C(F)(F)F)c2)cc1`: the inhibition was -6.45%. With `Cc1ccc(S(=O)(=O)Cn2nnnc2CN2CCN(Cc3ccc4c(c3)OCO4)CC2)cc1` the figure was 0.94%; with `Cc1ccc(-c2cn(S(=O)(=O)c3cccc([N+](=O)[O-])c3)nc2N)cc1`, -5.96%.

Turning to `CN(C(=O)c1cccc(NC(=O)Cc2cccc([N+](=O)[O-])c2)c1)C1CCCCC1`, the inhibition is -5.4%. Turning to `O=c1ccc2c(-c3ccccc3S(=O)(=O)O)c3ccc(O)c(O)c3oc-2c1O`, the inhibition was 26.6% (active). With `O=C1/C(=C\c2ccsc2)NC(=S)N1c1ccccc1` the figure was -7.04%; with `CCC1CCCCN1C(=O)CSc1nc(C)cc(C)n1` (stereo not drawn), -6.45%; with `CN(C(=O)c1ccc(NC(=O)Cc2cccc(NC(=O)C3CCN(C(=O)c4ccccc4)CC3)c2)cc1)C1CC1`, -5.36%.

As to `COc1cc(NC(=O)COC(=O)c2ccc([N+](=O)[O-])s2)cc(OC)c1OC`, the inhibition is -0.3%.

`CCOc1ccccc1NC(=O)CCN1CCN(S(=O)(=O)c2ccc(OC)cc2)CC1`: the inhibition is -1.14%. In the case of `Nc1nnc(SCC(=O)OCc2ccc(Cl)c(Cl)c2)s1`, the inhibition was -3.53%.

In the case of `CCOc1ccc(CCNC(=O)COC(=O)CCS(=O)(=O)c2ccc(C)cc2)cc1OCC`, the inhibition was 1.09%. Regarding `N#C[C@]1(S(=O)(=O)c2ccccc2)C[C@@H]2ON=C(c3cccc(Br)c3)[C@@H]2C1`, the inhibition was -2.59%.

Take `COc1cc(OC)nc(S(C)(=O)=O)n1`: the inhibition was 1.91%. With `O=C(C1CCCO1)N1CCN(C(=S)Nc2cccc(Cl)c2)CC1` (stereo not drawn) the figure was -5.73%. For `O=C(CSc1ccccc1)Nc1cccc(S(=O)(=O)N2CCOCC2)c1`, the inhibition is 3.57%. With `CC1(C(=O)NCc2ccccc2)CSCC(=O)N1CCCN1CCOCC1` (stereo not drawn) the figure was -9.79%. As to `CCc1c(C)n([O-])c2c([n+]1=O)CCCCC2`, the inhibition is -5.96%. On to `COCc1cc(C(C)=O)ccc1OC`, for which the inhibition is -2.07%.

For `Cc1cccc(C(=O)NCCCN2CCCC2=O)c1`, the inhibition is -4.45%. As for `CC(C)Oc1ccc(CC(=O)NNC(=S)Nc2ccc(Br)cc2)cc1`, the inhibition was -9.3%.

Regarding `O=S(=O)(c1ccc(F)cc1)N1CCN(C(=S)NC2CCCC2)CC1`, the inhibition is -7.54%. For `Clc1ccc(C2[C@H]3CN(CC4CCCCC4)[C@H](c4ccccc4)C34CC2(c2cccnc2)C4)cn1` (stereo partly drawn) the value was -4.79%; for `CC1Oc2ccccc2N(Cc2cccnc2)C1=O` (stereo not drawn), -5.05%. Consider `CC(=O)C1=C(O)C(=O)N(c2cccnc2)C1c1ccc([N+](=O)[O-])cc1` (stereo not drawn), for which the inhibition is -4.99%.

Take `CCOc1ccccc1NC(=O)c1cccnc1`: the inhibition was -8.44%.

As for `CCCCc1nc2ccccc2c(NC(=O)CN2CCN(C)CC2)c1CCC`, the inhibition was -4.07%. With `CCOC(=O)N1CCC(c2cc(=O)n(-c3ccccc3)[nH]2)CC1`, the inhibition was 2.8%. Turning to `C=CCn1c(SCn2nnc3ccccc3c2=O)nnc1-c1ccc(Cl)cc1`, the inhibition was -4%.

As for `CC1CCN(S(=O)(=O)c2ccc(S(=O)(=O)NCc3ccco3)cc2)CC1`, the inhibition is 0.59%.

As for `CCOc1ccccc1C1CC(c2cccc(NS(C)(=O)=O)c2)=NN1C(=O)c1ccccc1` (stereo not drawn), the inhibition is -6.72%. `CCn1c(/C=C/Nc2ccccc2)[n+](CC)c2ccc(C(=O)OCC(F)(F)F)cc21`: the inhibition is -14.3%. `CCCCn1c(SCC(=O)N2CCCC2=O)nc2cc(S(N)(=O)=O)ccc21`: the inhibition was -2.51%.

Turning to `COc1ccc(CCNC(=O)COC(=O)Cc2ccccc2F)cc1`, the inhibition is -5.86%. For `Cc1cc(NC(=O)CN2C(=O)NC(CC(C)C)C2=O)no1` (stereo not drawn) the value was -4.65%; for `Cc1ccc(NC(=S)N(Cc2ccco2)C(C)c2cccs2)cc1` (stereo not drawn), -3.86%. For `O=[N+]([O-])c1cc(C(F)(F)F)ccc1NN=C1CCCC1` the value was 8.96%; for `O=C(Nc1cccc([N+](=O)[O-])c1)Nn1cnnc1`, 0.91%. For `Cc1cc(C)c(NC(=O)CN2CCOCCOCCOCCOCC2)c(C)c1` the value was -2.06%. Turning to `O=C1N[C@@H](c2ccccc2)COC(=O)[C@H](Cc2ccc(F)cc2)C/C=C\C[C@@H]1CC(=O)N(CCO)Cc1ccccc1`, the inhibition was -2.05%. For `Cc1cc(NC(=O)c2ccc(F)cc2)ccc1NC(=O)c1ccco1`, the inhibition is -0.11%.

Take `CC(C)Cn1cnc2c1c(=O)n(CC(O)c1ccccc1)c(=O)n2CC(C)C` (stereo not drawn): the inhibition was -3.61%. For `CCOc1ccc(NC(=O)[C@H](C)NC(=O)C2CC(=O)N(c3ccc(OC)cc3)C2)cc1` (stereo partly drawn), the inhibition is -8.84%. On to `O=S(=O)(Nc1ccc(Oc2ncccn2)c(Cl)c1)c1ccc(F)cc1`, for which the inhibition was -6.2%. With `CC1(C)CC(=O)C=C(NCCN2CCNCC2)C1` the figure was -10.6%. With `C=CCOc1ccc(Cl)cc1CNCCCN1CCOCC1` the figure was 2.7%. With `Cc1ccc(Cn2ccc(NC(=O)C3C4CCC(C4)C3C(=O)O)n2)cc1` (stereo not drawn) the figure was 6.33%. Turning to `Cc1nc(-c2ccc(F)cc2)c(CC(=O)N2CCN(S(=O)(=O)c3ccc(F)cc3)CC2)s1`, the inhibition was -5.79%. Regarding `O=C(C[C@H]1C(=O)N(c2ccc(F)c(F)c2)C[C@@H]1Cc1ccccc1)Nc1ccccc1`, the inhibition was 2.94%. For `O=C(NCc1ccc(F)cc1F)[C@@H]1CCCN1C(=O)[C@@H]1CCCN1C(=O)c1cccc(Cl)c1`, the inhibition is -4.84%.

In the case of `CN(CC(=O)Nc1ccccc1Cl)C(=O)COc1cccc2c1OC(C)(C)C2`, the inhibition was 3.1%.
